Assay outcomes as filed in PubChem.
D1 potentiator: human D1 dopamine receptor positive modulation; P21728; HEK293 TREx D1 cells, calcium flux, dopamine EC20 potentiation; potentiation, % at 10 µM; hit rate 0.036% among 360,000; in the data active means potentiation above about 30%; further: 0% is about no effect
Target sequence (P21728 whole entry, looked up): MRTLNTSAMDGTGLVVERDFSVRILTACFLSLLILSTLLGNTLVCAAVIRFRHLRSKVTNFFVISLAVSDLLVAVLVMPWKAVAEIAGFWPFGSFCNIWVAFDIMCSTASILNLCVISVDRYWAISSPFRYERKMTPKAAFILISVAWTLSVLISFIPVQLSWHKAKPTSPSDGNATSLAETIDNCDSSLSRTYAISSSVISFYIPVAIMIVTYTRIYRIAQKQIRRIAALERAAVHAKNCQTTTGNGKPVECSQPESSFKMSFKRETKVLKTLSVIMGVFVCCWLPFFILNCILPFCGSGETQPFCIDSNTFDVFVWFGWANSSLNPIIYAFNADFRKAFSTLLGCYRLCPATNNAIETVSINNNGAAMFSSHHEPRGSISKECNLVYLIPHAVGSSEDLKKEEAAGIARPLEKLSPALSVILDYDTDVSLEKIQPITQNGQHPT
TRPV1 ag: human TRPV1 agonism; activation, % at 8.33 µM; TRPV1-expressing cells, Fluo-8 calcium influx, agonist mode; Q8NER1; hit rate 0.19% among 320,000; in the data active means activation above about 80%; inconclusive means between about 30% and that limit; further: 0% is about no effect
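Cells expressing TRPV1 were dye-loaded with Fluo-8 and read kinetically: 10 s baseline, 3 min after compound (agonist portion), then 2 min after EC20 capsaicin (allosteric enhancer portion). Calcium-bound dye fluorescence at 480/520 nm.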
D1 ag: agonists of human D1 dopamine receptor | P21728 | HEK293 T-REx D1 cells, calcium flux, agonist mode | activation, % at 2 µM | hit rate 1% among 360,000 | AID 504660; in the data active means activation above about 30%; further: 0% is about no effect
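Inducible HEK293 T-REx D1 cells, force-coupled to calcium signalling, were plated at 4000 cells/well with tetracycline and held overnight at 30 C. After no-wash calcium dye loading, compound-evoked calcium rise over 180 s flagged agonists.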
D1 antag: human D1 dopamine receptor antagonism | HEK293 TREx D1 cells, calcium flux, dopamine EC80; stronger effect = lower value | activity change, negative = inhibition, % at 10 µM | hit rate 3.2% among 360,000; in the data active means activity change below about -30%; further: on the % scale 0 is the no-effect control and ±100 the full control effect
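Kinetic fluorescence of a calcium dye serves as the read-out. D1-expressing Hek293 Trex cells, induced overnight at 30 C, are exposed to compound for 180 s before an EC80 dopamine addition, then read 180 s further.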
TRPV1 potentiator: human TRPV1 potentiation. Q8NER1. TRPV1-expressing cells, Fluo-8 calcium influx, capsaicin EC20 potentiation. potentiation, % at 8.33 µM. hit rate 0.02% among 320,000. AID 540277; in the data active means potentiation above about 80%; inconclusive means between about 30% and that limit; further: 0% is about no effect
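Fluo-8 calcium influx in TRPV1-expressing cells, kinetic read (ex 480/em 520 nm). Compound added and read 3 min for agonist activity, followed by capsaicin at EC20 final and 2 min further read for enhancement.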
The depositor's hits bear a star; i = inactive; u = inconclusive; x = not tested or not shown; ! = not confirmed by another sample. Hits are enriched below; roughly 4.2% of the tested compounds scored in any of these assays.

SMILES | D1 potentiator | TRPV1 ag | D1 ag | D1 antag | TRPV1 potentiator
Cc1nc2cc(-c3cccc(F)c3)nn2c(C)c1CCC(=O)NC(C)CCc1ccco1 (stereo not given) | x | 0 | 5 | -35* | -4
Cc1cccc(C2(c3cccc(C)c3)CC2C(=O)NCC2CCCO2)c1 (stereo not given) | -3 | u | 2 | -18 | -14
CCOC(=O)CSc1nc(C2CC2)cc(-c2ccc(Cl)cc2)c1C#N | 4 | 2 | 12 | -87* | -9
COc1ccc(/C=C2\SC(N)=NC2=O)cc1 | -1 | 2 | 6 | 6 | 1
CCc1ccccc1NC(=O)CSc1nc2ccccc2nc1Cc1cccc(OC)c1 | 1 | x | 4 | 5 | x
COc1ccc(CN2C(=O)CN(C3CCCCCC3)C(=O)C2c2ccc(F)cc2)cc1 (stereo not given) | -3 | 21 | 1 | 8 | -18
S=C(Nc1ccccc1Cl)N1CCN(c2ccccn2)CC1 | -6 | 7 | 2 | -32* | -15
CCOC(=O)c1[nH]c2c(c1Cc1ccccc1OC)C(=O)CC(c1ccc(OC)cc1)C2 (stereo not given) | 0 | x | 6 | 8 | x
CCCCn1c(N)c(N(Cc2ccccc2OC)C(=O)c2c(CC)noc2C)c(=O)[nH]c1=O | 5 | 4 | 1 | -44* | 24
Cc1nc2c(cnn2-c2ccccc2)c(=O)[nH]1 | -5 | -2 | 0 | -38* | 0
CO/N=C/CC(=O)Nc1ccc(F)cc1F | 0 | -4 | 0 | 25 | 23
CCCNC(=O)c1ccc2c(=O)c(O)c(-c3ccc(F)cc3)[nH]c2c1 | -9 | 1 | 1 | -59* | -13
Cn1cnc(C(=O)N2CCN(C(=O)OC(C)(C)C)CC2)c1C(=O)N1CCN(C(=O)OC(C)(C)C)CC1 | 0 | -6 | 3 | 0 | 2
COC(=O)[C@@H]1C[C@H]2CC[C@H](O)C[C@H]2N1Cc1ccc(C(C)(C)C)cc1 | -8 | 28 | 2 | -34* | 8
O=[N+]([O-])c1ccccc1OCC(O)CN1CCN(CC(O)COc2ccccc2[N+](=O)[O-])CC1 (stereo not given) | 0 | 12 | 9 | -46* | -7
CC1CCCC(NC(=O)COC(=O)Cc2c[nH]c3ccccc23)C1C (stereo not given) | 5 | 10 | 3 | -15 | 25
COc1ccc(C)cc1NC(=O)CCS(=O)(=O)c1ccc2c(c1)CC(=O)N2C | -1 | x | 2 | -32* | x
O=C(CN1CCN(c2cccc(C(F)(F)F)c2)CC1)NCc1ccccc1 | -5 | u | 2 | -45* | -24
CN(C)CCNC(=O)C1CCN(c2ncnc3c2nc2n3CCCCC2)CC1 | 3 | x | -1 | -24 | x
CC1(CC(=O)N/N=C/c2ccc(-c3cccc(C(F)(F)F)c3)o2)OCCO1 | -7 | 5 | 3 | -37* | -2
COc1ccccc1C(=O)Nc1c(C(=O)N2CCN(c3ccccc3F)CC2)oc2ccccc12 | 4 | x | 12 | 13 | x
CCOC(=O)C1(Cc2ccccc2)CCN(Cc2cnn(C(C)C)c2)CC1 | 0 | 5 | 0 | -7 | 0
CCc1cccc(N2C(=O)CS(=O)(=O)C23C(=O)N(Cc2ccccc2)c2ccc(C)cc23)c1 (stereo not given) | 0 | x | 4 | 0 | x
Cc1cc(C)cc(NC(=O)OCCN2CCN(Cc3ccccc3)CCC2=O)c1 | -6 | 0 | -4 | -32* | -2
COc1ccc(CCNC(=O)CSc2nc3nc(C)c(Cc4ccc(C)cc4)c(C)n3n2)cc1OC | -1 | x | -2 | -7 | x
SMILES | D1 potentiator | TRPV1 ag | D1 ag | D1 antag | TRPV1 potentiator
COc1ccc(-c2nnc(SCC(=O)Nc3cccc(C(F)(F)F)c3)nc2-c2ccc(OC)cc2)cc1 | 0 | x | 7 | 7 | x
COc1ccc(NC(=O)COC(=O)Cc2ccc(-c3ccccc3)cc2)c(OC)c1 | 1 | -5 | 2 | 5 | 5
Cc1ccc(OCCn2c(Br)nc3c2c(=O)n(C)c(=O)n3C)cc1 | -6 | 7 | 13 | -33* | -4
CCOC(=O)c1ccc(NC(=O)c2c(C)nn(-c3ccc(F)cc3)c2-n2cccc2)cc1 | -2 | x | 4 | 4 | x
COc1ccnc(N=CNOCc2cccc(Cl)c2Cl)c1C#N | -5 | 3 | 0 | -58* | -2
COc1cccc(CC(=O)Nc2ccc3nc(N4CCC(C)CC4)cc(C)c3c2)c1 | 2 | x | 2 | 9 | x
COc1ccc(NC(=O)N2CCc3c(sc4c3CCCC4)C2c2ccccc2OC)cc1 (stereo not given) | -2 | x | 0 | -8 | x
O=C(N1CCN(c2ccccc2)CC1)C12CC3CC(CC(C3)C1)C2 | 6 | u | 2 | 14 | -29
Cc1cccc2sc(N(CCN(C)C)C(=O)C3CCN(S(=O)(=O)c4cccs4)CC3)nc12 | -5 | 19 | 39* | 24 | -18
COc1ccc(NC(=O)c2oc3ccc(S(=O)(=O)N(C)C4CCCCC4)cc3c2C)cc1Cl | 0 | x | -2 | -30* | x
CCCc1nc2sc3ccccc3c(=O)c2c(=O)n1Cc1ccc(OC)cc1 | 1 | 5 | 8 | -20 | -14
COc1ccc(C(C)=O)cc1CSc1nnnn1-c1ccc(O)cc1 | -7 | 4 | 3 | -35* | -9
O=C(C1=C(O)C(=O)N(CCN2CCOCC2)C1c1ccc([N+](=O)[O-])cc1)c1cccs1 (stereo not given) | -1 | 0 | 2 | -75* | -7
OC(COc1cccc2ccccc12)CN1CCN(c2cccc(Cl)c2)CC1 (stereo not given) | 11 | 3 | 4 | 12 | 27
CC1CN(C(=O)CCC(=O)NCc2ccc(Cl)cc2)c2ccccc2O1 (stereo not given) | -19 | 7 | 5 | -83* | u
COC(=O)C1=C(C)N(Cc2ccccc2)C(=NCc2ccc(OC)cc2)N[C@H]1c1cccc(F)c1 | -5 | 5 | 27 | -5 | 7
Cc1oc2ncn(C)c(=O)c2c1C(=O)N(C)c1ccccc1F | -9 | x | 0 | 8 | x
COc1ccc(S(=O)(=O)n2c(C)nc3ccccc32)cc1C | -2 | -1 | 7 | -75* | -18
CCOC(=O)c1c(NC(=O)/C=C/c2ccc(Cl)cc2)sc2c1CCC(C)C2 (stereo not given) | -2 | x | -1 | -4 | x
N#C/C(=C/c1ccncc1)c1nc2ccccc2c(=O)[nH]1 | 0 | 6 | 4 | -12 | -15
O=C(NCCS(=O)(=O)N1CCN(c2ccccc2F)CC1)c1ccco1 | -2 | 4 | 0 | 1 | 1
CCOC(=O)C1=C(CSc2nc(C)ccc2C#N)OC(N)=C(C#N)C1c1cccc(OC)c1OC (stereo not given) | -7 | 1 | 6 | -70* | 4
COc1cccc(CCNC(=O)c2c(O)nc3ccccn3c2=O)c1 | -4 | x | 0 | -25 | x
Nn1cnc2c([nH]c3ccccc32)c1=O | 0 | -9 | 2 | -32* | 21
COc1ccc(/C=C/C(=O)N2CCCc3ccccc32)cc1 | -7 | 22 | 8 | -32* | -26
